Data published in PubChem BioAssay (EPA / NIEHS).
Records with an inconclusive call do not appear. Activity calls are given as the source filed them. The calls were made as follows, unless noted: active = hit-call score of the fitted dose curve at least 0.9, where 1 is the maximum; inactive = score below 0.9.

How the values were obtained:
[1] = molecular target: CCAAT/enhancer-binding protein beta (Homo sapiens) (UniProt P17676); assay: ATG_C_EBP_CIS: Attagene CIS-FACTORIAL HepG2 Assay for human CCAAT/Enhancer Binding Protein (C/EBP) beta (AID 2282927); details: HepG2 Attagene cis-factorial transcription factor reporter; actives raise or lower the signal
Chain of CCAAT/enhancer-binding protein beta (Homo sapiens) (P17676 whole entry, looked up): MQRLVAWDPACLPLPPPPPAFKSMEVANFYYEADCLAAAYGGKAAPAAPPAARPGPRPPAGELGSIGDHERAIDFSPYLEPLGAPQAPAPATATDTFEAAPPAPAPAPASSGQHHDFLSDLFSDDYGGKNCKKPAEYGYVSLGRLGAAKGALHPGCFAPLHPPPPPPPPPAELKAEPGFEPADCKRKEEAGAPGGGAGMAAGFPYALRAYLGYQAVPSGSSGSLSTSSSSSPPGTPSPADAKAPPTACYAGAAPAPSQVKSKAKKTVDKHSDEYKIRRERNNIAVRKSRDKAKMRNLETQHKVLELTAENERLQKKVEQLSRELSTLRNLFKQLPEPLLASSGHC
Procedure, shortened: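 Changes in reporter mRNA, rather than exogenous chimeric receptor activity, reflect native C/EBP signalling in transfected HepG2 cells dosed for 24 h; transcripts are detected by RT-PCR and capillary electrophoresis.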

[2] = molecular target: Transcription factor E2F1 (Homo sapiens) (UniProt Q01094); assay: ATG_E2F_CIS: Attagene CIS-FACTORIAL HepG2 Assay for human E2F Transcription Factor 1 (AID 2282935); details: HepG2 Attagene cis-reporter, E2F reporter RNA transcripts; actives raise or lower the signal
Chain of Transcription factor E2F1 (Homo sapiens) (Q01094 whole entry, looked up): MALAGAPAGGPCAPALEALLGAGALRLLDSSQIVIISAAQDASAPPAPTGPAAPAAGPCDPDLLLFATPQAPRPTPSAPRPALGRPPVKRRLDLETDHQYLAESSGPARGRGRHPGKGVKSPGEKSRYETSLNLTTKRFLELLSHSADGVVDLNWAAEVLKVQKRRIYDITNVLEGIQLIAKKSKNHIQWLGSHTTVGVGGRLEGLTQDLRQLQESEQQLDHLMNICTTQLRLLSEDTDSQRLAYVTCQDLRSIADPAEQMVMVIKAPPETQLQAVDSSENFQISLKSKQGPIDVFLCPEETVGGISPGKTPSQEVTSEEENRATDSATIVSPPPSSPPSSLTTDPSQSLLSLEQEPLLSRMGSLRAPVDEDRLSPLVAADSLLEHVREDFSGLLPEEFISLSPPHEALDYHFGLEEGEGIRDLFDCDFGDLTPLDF
Procedure, shortened: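 Fluorescent RT-PCR products, digested with HpaI for 2 h at 37 C, are separated by capillary electrophoresis. Source RNA comes from transfected HepG2 cultures treated for 24 h.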

[3] = ATG_GATA_CIS: Attagene CIS-FACTORIAL HepG2 Assay for human GATA Binding Protein (AID 2282944); details: HepG2 GATA cis-element reporter, Attagene multiplex mRNA; actives raise or lower the signal
Procedure, shortened: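 Transient MRTU transfection, HepG2, 24 h compound exposure. Total RNA → oligo(dT) RT → PCR → 6-FAM primer extension → HpaI cut → CE. Bidirectional fit vs DMSO.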

[4] = molecular target: Hypoxia-inducible factor 1-alpha (Homo sapiens) (UniProt Q16665); assay: ATG_HIF1a_CIS: Attagene CIS-FACTORIAL HepG2 Assay for human Hypoxia Inducible Factor 1 (HIF1A) (AID 2282951); details: HepG2 Attagene cis-factorial HIF1a reporter transcription; actives raise or lower the signal
Chain of Hypoxia-inducible factor 1-alpha (Homo sapiens) (Q16665 whole entry, looked up): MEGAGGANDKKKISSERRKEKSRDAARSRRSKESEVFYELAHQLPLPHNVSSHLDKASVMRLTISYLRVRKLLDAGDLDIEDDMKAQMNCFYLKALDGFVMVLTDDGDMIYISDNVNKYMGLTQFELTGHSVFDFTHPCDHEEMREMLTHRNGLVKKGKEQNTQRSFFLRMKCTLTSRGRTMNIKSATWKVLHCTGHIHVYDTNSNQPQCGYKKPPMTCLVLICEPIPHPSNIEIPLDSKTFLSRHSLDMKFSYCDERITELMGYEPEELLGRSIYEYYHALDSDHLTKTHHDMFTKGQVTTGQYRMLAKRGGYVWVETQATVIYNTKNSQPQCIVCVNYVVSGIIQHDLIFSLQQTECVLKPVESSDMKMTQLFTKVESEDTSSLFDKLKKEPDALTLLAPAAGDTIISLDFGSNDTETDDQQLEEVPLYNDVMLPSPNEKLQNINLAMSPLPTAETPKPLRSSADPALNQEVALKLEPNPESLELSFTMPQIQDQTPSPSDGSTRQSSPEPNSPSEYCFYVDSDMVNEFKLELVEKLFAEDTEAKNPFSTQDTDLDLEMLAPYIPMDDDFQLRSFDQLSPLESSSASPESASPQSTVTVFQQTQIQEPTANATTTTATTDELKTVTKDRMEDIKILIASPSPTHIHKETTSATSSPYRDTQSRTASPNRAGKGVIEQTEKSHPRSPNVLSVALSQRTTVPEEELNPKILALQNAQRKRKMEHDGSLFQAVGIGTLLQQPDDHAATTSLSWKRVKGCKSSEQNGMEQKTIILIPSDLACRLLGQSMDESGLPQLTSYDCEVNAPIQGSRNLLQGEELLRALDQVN
Procedure, shortened: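 Cis-element reporter constructs were transiently transfected into HepG2 cells, which were treated for 24 h; reporter RNA was reverse-transcribed, amplified, labelled and resolved by capillary electrophoresis.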

[5] = molecular target: Hepatocyte nuclear factor 6 (Homo sapiens) (UniProt Q9UBC0); assay: ATG_HNF6_CIS: Attagene CIS-FACTORIAL HepG2 Assay for human Hepatocyte Nuclear Factor 6 (HNF6) (AID 2282952); details: HepG2 Attagene cis-factorial HNF6 reporter transcription; actives raise or lower the signal
Procedure, shortened: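 Readout: fluorescent reporter-transcript fragments resolved by capillary electrophoresis after RT-PCR, reflecting endogenous factor activity in transfected HepG2. Exposure 24 h. Gain or loss of signal fitted bidirectionally against DMSO.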

[6] = molecular target: Heat shock factor protein 1 (Homo sapiens) (UniProt Q00613); assay: ATG_HSE_CIS: Attagene CIS-FACTORIAL HepG2 Assay for human Heat Shock Transcription Factor 1 (HSE) (AID 2282953); details: HepG2 HSE cis-reporter, Attagene RNA transcription; actives raise or lower the signal
Chain of Heat shock factor protein 1 (Homo sapiens) (Q00613 whole entry, looked up): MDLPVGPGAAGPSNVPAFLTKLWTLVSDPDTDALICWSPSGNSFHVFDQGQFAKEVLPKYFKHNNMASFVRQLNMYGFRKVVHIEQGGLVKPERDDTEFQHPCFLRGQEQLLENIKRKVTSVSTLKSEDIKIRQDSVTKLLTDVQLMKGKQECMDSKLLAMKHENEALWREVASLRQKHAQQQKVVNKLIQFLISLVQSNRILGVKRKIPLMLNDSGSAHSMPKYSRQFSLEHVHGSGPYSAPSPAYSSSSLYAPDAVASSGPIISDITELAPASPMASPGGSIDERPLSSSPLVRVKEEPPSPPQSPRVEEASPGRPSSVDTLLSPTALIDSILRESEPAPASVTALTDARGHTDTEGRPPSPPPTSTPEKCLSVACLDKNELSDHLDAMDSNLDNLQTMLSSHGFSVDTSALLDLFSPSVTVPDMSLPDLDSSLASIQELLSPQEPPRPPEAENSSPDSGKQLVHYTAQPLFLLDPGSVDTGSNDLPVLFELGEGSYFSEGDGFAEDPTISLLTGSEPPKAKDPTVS
Procedure, shortened: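 HepG2, transient MRTU transfection, cis-promoter reporters (endogenous TF activity). 24 h compound. RNA → oligo(dT) RT → PCR → 6-FAM primer extension → HpaI cut → CE. Bidirectional fit vs DMSO.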

[7] = ATG_PXRE_CIS: Attagene CIS-FACTORIAL HepG2 Assay for human Pregnane X Receptor Element (PXRE) (AID 2282957); details: HepG2 Attagene CIS-FACTORIAL PXRE reporter, mRNA; actives raise or lower the signal
Procedure, shortened: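 Read-out: fluorescence of reporter-specific RT-PCR products resolved by capillary electrophoresis, fitted bidirectionally relative to DMSO. Human HepG2 liver cells carried transfected cis-promoter reporter units and were exposed to chemicals for 24 h.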

[8] = ATG_Sox_CIS: Attagene CIS-FACTORIAL HepG2 Assay for human SRY-box transcription factor (SOX) (AID 2282960); details: HepG2 Attagene cis-factorial SOX reporter, mRNA; actives raise or lower the signal
Procedure, shortened: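 Fluorescence-labelled cDNA fragments from reporter transcripts, sized by CE, give the signal. Cells: HepG2, transiently transfected with cis-regulated reporter units. Exposure 24 h; DMSO negative control; bidirectional curve fitting.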

[9] = molecular target: Transcription factor Sp1 (Homo sapiens) (UniProt P08047); assay: ATG_Sp1_CIS: Attagene CIS-FACTORIAL HepG2 Assay for human Specificity Protein 1 (Sp1) (AID 2282961); details: HepG2 Sp1 cis-reporter transcription, actives raise or lower the signal
Chain of Transcription factor Sp1 (Homo sapiens) (P08047 whole entry, looked up): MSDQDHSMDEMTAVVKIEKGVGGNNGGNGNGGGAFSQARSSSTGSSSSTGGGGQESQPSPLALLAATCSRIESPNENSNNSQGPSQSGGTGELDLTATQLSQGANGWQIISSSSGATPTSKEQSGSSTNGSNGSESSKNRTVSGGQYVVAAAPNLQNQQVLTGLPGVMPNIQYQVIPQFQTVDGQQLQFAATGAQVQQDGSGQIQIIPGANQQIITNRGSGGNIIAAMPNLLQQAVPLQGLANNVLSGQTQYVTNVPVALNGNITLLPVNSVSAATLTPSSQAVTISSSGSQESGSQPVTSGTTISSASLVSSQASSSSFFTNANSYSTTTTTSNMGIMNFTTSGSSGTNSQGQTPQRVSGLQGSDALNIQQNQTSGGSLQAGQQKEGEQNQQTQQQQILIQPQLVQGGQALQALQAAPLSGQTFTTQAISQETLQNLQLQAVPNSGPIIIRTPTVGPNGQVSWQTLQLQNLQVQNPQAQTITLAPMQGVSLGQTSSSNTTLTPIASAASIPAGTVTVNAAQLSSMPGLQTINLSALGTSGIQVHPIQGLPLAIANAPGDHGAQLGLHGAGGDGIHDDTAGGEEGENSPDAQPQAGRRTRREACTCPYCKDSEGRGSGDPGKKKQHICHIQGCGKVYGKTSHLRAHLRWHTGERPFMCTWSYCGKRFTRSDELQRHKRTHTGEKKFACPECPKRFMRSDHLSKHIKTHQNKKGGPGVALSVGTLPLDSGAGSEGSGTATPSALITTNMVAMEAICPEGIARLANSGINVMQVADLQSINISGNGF
Procedure, shortened: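 Chemicals are dosed onto HepG2 cells transfected with multiple cis-promoter reporter constructs, and after 24 h reporter RNA is reverse-transcribed, PCR-amplified and resolved by capillary electrophoresis for fluorescence quantitation; activity is scored up or down against DMSO.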

[10] = ATG_TAL_CIS: Attagene CIS-FACTORIAL HepG2 Assay for human TAL Basal Promoter (AID 2282966); details: HepG2 Attagene cis-factorial TAL promoter reporter; actives raise or lower the signal;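 also: background control endpoint measuring basal TAL promoter reporter mRNA not a specific factor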
Procedure, shortened: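 HepG2, transient MRTU transfection, 24 h compound exposure; RNA → oligo(dT) RT → PCR → 6-FAM primer extension → HpaI digest → CE fluorescence. Bidirectional curve fit vs DMSO. Background-control readout.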

[11] = ATG_VDRE_CIS: Attagene CIS-FACTORIAL HepG2 Assay for human Vitamin D Receptor Element (VDRE) (AID 2282968); details: HepG2 VDRE cis-reporter transcription, actives raise or lower the signal
Procedure, shortened: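 Measures endogenous factor activity through cis-element-driven reporter transcripts in transiently transfected HepG2. Cells are treated 24 h; reporter mRNA is quantified by RT-PCR and capillary electrophoresis; fitting is bidirectional.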

[12] = ATG_M_06_TRANS: Attagene TRANS-FACTORIAL HepG2 Assay for M06 Transcription Factor (Internal Marker) (AID 2282983; active = hit-call score of the fitted dose curve at least 0.9, where 1 is the maximum); details: HepG2 Attagene TRANS M06 internal marker reporter
Procedure, shortened: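 Read-out: fluorescent reporter cDNA fragments resolved by capillary electrophoresis after RT-PCR and HpaI cut. Source cells were HepG2 carrying transfected multi-reporter GAL4 constructs, dosed 24 h. Increase over DMSO control analysed.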

[13] = ATG_NFI_CIS: Attagene CIS-FACTORIAL HepG2 Assay for human Nuclear Factor I (NFI) (AID 2282989); details: HepG2 cis-regulatory reporter, NFI response element transcription; actives raise or lower the signal
Procedure, shortened: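 Transient MRTU transfection of HepG2 → 24 h chemical dosing → total RNA, oligo(dT) RT → PCR, 6-FAM primer extension, HpaI cut → capillary electrophoresis. Endpoint fitted bidirectionally relative to DMSO.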

[14] = molecular target: Myc proto-oncogene protein (Homo sapiens) (UniProt P01106); assay: ATG_Myc_CIS: Attagene CIS-FACTORIAL HepG2 Assay for human Myelocytomatosis (Myc) Proto-Oncogene Transcription Factor (AID 2282990); details: HepG2, Attagene cis-reporter transcription factor activity; actives raise or lower the signal
Chain of Myc proto-oncogene protein (Homo sapiens) (P01106 whole entry, looked up): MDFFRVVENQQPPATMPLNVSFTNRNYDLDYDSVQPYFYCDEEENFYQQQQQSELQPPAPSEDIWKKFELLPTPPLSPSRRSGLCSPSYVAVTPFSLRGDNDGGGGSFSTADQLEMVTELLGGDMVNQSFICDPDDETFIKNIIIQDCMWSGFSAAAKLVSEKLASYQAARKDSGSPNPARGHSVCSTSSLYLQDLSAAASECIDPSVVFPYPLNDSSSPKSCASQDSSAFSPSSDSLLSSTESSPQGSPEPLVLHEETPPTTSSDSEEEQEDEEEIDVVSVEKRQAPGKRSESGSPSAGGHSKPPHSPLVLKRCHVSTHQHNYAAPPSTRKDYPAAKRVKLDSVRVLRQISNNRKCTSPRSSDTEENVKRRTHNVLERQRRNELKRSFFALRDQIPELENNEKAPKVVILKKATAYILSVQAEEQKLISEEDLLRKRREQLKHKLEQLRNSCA
Procedure, shortened: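 Cells of the HepG2 human liver line bear multiple cis-driven reporter transcription units. Reporter mRNA after 24 h exposure is reverse-transcribed, amplified, labelled and resolved by capillary electrophoresis, with gain- or loss-of-signal fitting relative to DMSO.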

[15] = ATG_NRF2_ARE_CIS: Attagene CIS-FACTORIAL HepG2 Assay for human Nuclear Factor Erythroid 2 Related Factor 2 (NFR2) response to Antioxidant Response Elements (ARE) (AID 2282992); details: HepG2 Attagene ARE/NRF2 reporter, transcription factor activity; actives raise or lower the signal
Procedure, shortened: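 Endogenous transcription factor activity read out as reporter transcript levels (RT-PCR plus capillary electrophoresis, fluorescence) in transiently transfected HepG2 cells. Measured at 24 h after dosing; gain or loss of signal fitted versus DMSO.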

[16] = molecular target: Transcriptional activator Myb (Homo sapiens) (UniProt P10242); assay: ATG_Myb_CIS: Attagene CIS-FACTORIAL HepG2 Assay for human Myeloblastosis (Myb) Proto-Oncogene Transcription Factor (AID 2282986); details: HepG2 Attagene CIS-FACTORIAL Myb reporter transcription; actives raise or lower the signal
Chain of Transcriptional activator Myb (Homo sapiens) (P10242 whole entry, looked up): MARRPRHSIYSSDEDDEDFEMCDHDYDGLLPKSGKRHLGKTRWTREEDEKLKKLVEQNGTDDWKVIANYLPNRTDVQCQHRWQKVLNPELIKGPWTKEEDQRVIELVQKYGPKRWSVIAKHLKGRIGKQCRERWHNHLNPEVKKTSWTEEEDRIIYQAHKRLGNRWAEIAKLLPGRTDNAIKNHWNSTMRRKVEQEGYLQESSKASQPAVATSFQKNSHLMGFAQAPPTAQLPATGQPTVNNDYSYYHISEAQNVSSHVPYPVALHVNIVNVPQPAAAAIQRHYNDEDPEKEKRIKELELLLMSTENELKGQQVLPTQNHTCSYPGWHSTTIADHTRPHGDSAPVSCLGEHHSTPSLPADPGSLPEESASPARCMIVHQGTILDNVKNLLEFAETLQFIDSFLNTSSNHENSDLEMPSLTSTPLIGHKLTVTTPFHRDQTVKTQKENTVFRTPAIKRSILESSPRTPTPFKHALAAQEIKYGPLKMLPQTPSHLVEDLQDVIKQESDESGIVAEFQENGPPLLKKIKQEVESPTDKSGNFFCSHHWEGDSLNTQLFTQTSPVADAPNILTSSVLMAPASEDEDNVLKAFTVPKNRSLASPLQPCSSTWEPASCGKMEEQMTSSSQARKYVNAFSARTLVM
Procedure, shortened: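 Using HepG2 liver cells bearing transiently transfected cis-promoter reporter constructs, the assay measures induction or loss of reporter mRNA after 24 hours of dosing. Detection used fluorescently labeled RT-PCR products separated by capillary electrophoresis.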

[17] = molecular target: Cellular tumor antigen p53 (Homo sapiens) (UniProt P04637); assay: ATG_p53_CIS: Attagene CIS-FACTORIAL HepG2 Assay for human p53 Transcription Factor (AID 2282994); details: HepG2 p53 cis-element reporter, Attagene mRNA; actives raise or lower the signal
Procedure, shortened: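 Endogenous p53 activity read in transiently transfected HepG2 from a cis-element-driven reporter transcript after 24 h exposure. RNA reverse-transcribed, PCR-amplified, fluorescently labelled and sized by capillary electrophoresis; gain or loss fitted against DMSO baseline.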

[18] = molecular target: Cellular tumor antigen p53 (Homo sapiens) (UniProt P04637); assay: TOX21_p53_BLA_p2_ratio: Tox21 HCT-116 p53 Agonism Beta-lactamase Assay, Ratio, Phase 2 (AID 2283592; active = hit-call score of the fitted dose curve at least 0.9, where 1 is the maximum)
Procedure, shortened: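 Readout: blue/green (460/530 nm) FRET emission ratio after 2 h CCF4-AM loading at room temperature, excitation 405 nm. HCT116 p53 bla cells, 16 h compound exposure at 37C, 5% CO2; agonist direction fitted against DMSO baseline.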

[19] = molecular target: Signal transducer and activator of transcription 3 (Homo sapiens) (UniProt P40763); assay: ATG_STAT3_CIS: Attagene CIS-FACTORIAL HepG2 Assay for human Signal Transducer and Activator of Transcription 3 (STAT3) (AID 2282963); details: HepG2, Attagene cis-factorial STAT3 reporter transcription; actives raise or lower the signal
Chain of Signal transducer and activator of transcription 3 (Homo sapiens) (P40763 whole entry, looked up): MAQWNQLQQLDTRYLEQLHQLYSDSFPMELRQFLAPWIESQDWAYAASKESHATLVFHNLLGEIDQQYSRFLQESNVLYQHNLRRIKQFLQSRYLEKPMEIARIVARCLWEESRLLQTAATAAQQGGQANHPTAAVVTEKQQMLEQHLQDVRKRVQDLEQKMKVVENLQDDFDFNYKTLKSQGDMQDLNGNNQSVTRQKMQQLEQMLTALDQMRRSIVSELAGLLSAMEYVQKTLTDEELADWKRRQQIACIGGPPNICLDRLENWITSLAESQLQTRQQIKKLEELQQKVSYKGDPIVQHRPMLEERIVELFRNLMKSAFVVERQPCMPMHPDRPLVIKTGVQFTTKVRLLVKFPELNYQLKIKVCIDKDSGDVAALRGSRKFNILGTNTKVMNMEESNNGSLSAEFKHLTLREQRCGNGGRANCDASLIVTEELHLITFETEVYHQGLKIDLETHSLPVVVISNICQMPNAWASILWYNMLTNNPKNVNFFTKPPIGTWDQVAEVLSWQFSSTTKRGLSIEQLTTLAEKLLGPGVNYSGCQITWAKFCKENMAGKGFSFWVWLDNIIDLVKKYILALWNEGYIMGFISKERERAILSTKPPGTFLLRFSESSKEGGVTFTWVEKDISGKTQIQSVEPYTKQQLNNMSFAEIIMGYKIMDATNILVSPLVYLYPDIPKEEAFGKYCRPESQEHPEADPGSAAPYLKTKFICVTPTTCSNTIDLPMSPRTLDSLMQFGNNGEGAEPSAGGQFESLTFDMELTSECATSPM
Procedure, shortened: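 Cis-factorial format: endogenous transcription factors in HepG2 drive transfected reporter units. After 24 h treatment, reporter RNA was reverse-transcribed, amplified, FAM-labelled and HpaI-digested before CE analysis; activity scored in both directions against DMSO.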

[20] = molecular target: X-box-binding protein 1 (Homo sapiens) (UniProt P17861); assay: ATG_Xbp1_CIS: Attagene CIS-FACTORIAL HepG2 Assay for human X-box Binding Protein 1 (XBP1) (AID 2282972); details: HepG2 XBP1 cis-element reporter, Attagene multiplex; actives raise or lower the signal
Procedure, shortened: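 Reporter transcripts were quantified by RT-PCR with fluorescent primer extension and capillary electrophoresis after 24 h chemical exposure. Cells: transiently transfected HepG2 carrying cis-regulated reporter constructs; data fitted bidirectionally relative to DMSO.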

Measured: AC50

c1cc[c]([Bi]([c]2ccccc2)[c]2ccccc2)cc1
active: [7] 4.08 µM | [15] 48.9 µM
not listed: [16] | [17] | [18] | [19] | [20]
inactive: all other assays above

COCCCN
not listed: [12] | [19] | [20]
inactive: all other assays above

O=C(O)/C=C/C(=O)O
not listed: [8] | [14] | [16] | [18] | [20]
inactive: all other assays above

CN(C)CCCN1c2ccccc2CCc2ccc(Cl)cc21
active: [7] 5.14 µM | [11] 10.4 µM | [15] 17.7 µM | [17] 4.07 µM
not listed: [4] | [8] | [20]
inactive: all other assays above

CC/C=C\CCCCCO
not listed: [7]
inactive: all other assays above

CC=CC(=O)O
active: [4] 56 µM
not listed: [2] | [8] | [17] | [18] | [20]
inactive: all other assays above

CC(C)n1c(/C=C/[C@@H](O)C[C@@H](O)CC(=O)O)c(-c2ccc(F)cc2)c2ccccc21
active: [7] 3.98 µM | [17] 26 µM
not listed: [5] | [9] | [11] | [13] | [14] | [15]
inactive: all other assays above

CCCCn1cc[n+](C)c1
not listed: [3] | [6] | [9] | [11] | [14] | [17] | [18]
inactive: all other assays above

O=C(O)/C=C\C(=O)O
active: [7] 41.1 µM
not listed: [8] | [18]
inactive: all other assays above
